{"source": "PubChem BioAssay AID2330", "about": "(Broad Institute, 2010)", "note": "About 2,800 (7.6%) of roughly 37,000 compounds were called active. Not shown: some 1% with an inconclusive outcome. Rule as the data show it: active = inhibition above about 80%; inconclusive = no clear call, values can overlap the other calls; inactive = below that. The full list was thinned out, with actives kept by preference.", "data": [{"assay": "NOMO-1 AML cell viability reduction, primary screen, STK33 inhibitor project, CellTiter-Glo luminescence (AID 2330)", "conditions": "NOMO-1 AML viability, 72 h, hits give high values, concentration not given here", "values": [{"smiles": "C[C@@H]1CN([C@@H](C)CO)C(=O)c2cccc(NC(=O)Nc3ccc(F)cc3)c2O[C@@H]1CN(C)Cc1ccc(C(=O)O)cc1", "inhibition": "0.82% (inactive)"}, {"smiles": "O=c1n(Cc2ccccc2)c2ccccc2n1Cc1ccccc1", "inhibition": "23% (inactive)"}, {"smiles": "C[C@@H]1CN([C@@H](C)CO)C(=O)c2cccc(NC(=O)c3ccc(-c4nccs4)cc3)c2O[C@H]1CN(C)Cc1ccc(Cl)c(Cl)c1", "inhibition": "97.3% (active)"}, {"smiles": "COc1ccc(-c2nnc(SCC(=O)Nc3cccc(SC)c3)n2C)cc1", "inhibition": "-20% (inactive)"}, {"smiles": "O=C(NCc1ccco1)c1ccc2c(c1)C(=O)N(Cc1cccnc1)C2=O", "inhibition": "20% (inactive)"}, {"smiles": "C[C@H](CO)N1C[C@H](C)[C@H](CN(C)Cc2ccc3c(c2)OCO3)Oc2c(NC(=O)NC3CCCCC3)cccc2C1=O", "inhibition": "42.4% (inactive)"}, {"smiles": "C[C@H]1CN([C@@H](C)CO)C(=O)c2cccc(NC(=O)CCCCCC(=O)Nc3ccccc3N)c2O[C@H]1CN(C)C(=O)Nc1ccccc1", "inhibition": "10.1% (inactive)"}, {"smiles": "C[C@@H]1CN([C@@H](C)CO)C(=O)c2cc(NS(=O)(=O)c3ccc(Cl)cc3)ccc2O[C@H]1CN(C)C(=O)Nc1ccc(C(F)(F)F)cc1", "inhibition": "7.09% (inactive)"}, {"smiles": "COc1cccc(-c2cc(C(F)(F)F)n3nc(C(=O)NCc4ccccn4)cc3n2)c1", "inhibition": "12.5% (inactive)"}, {"smiles": "O=C(CSc1nnc(-c2ccco2)n1-c1ccccc1)Nc1ccc(F)cc1", "inhibition": "3.32% (inactive)"}, {"smiles": "COc1ccc(CN(C)C[C@@H]2Oc3ccc(NC(=O)Nc4ccc5c(c4)OCO5)cc3CC(=O)N([C@H](C)CO)C[C@H]2C)cc1", "inhibition": "8.79% (inactive)"}, {"smiles": "OC(c1nc2ccccc2[nH]1)C(O)C(O)C(O)c1nc2ccccc2[nH]1", "note": "(centres undefined)", "inhibition": "-2.04% (inactive)"}, {"smiles": "C[C@H]1CN([C@@H](C)CO)C(=O)Cc2cc(NC(=O)CCCN(C)C)ccc2O[C@@H]1CN(C)Cc1ccc(-c2ccccc2)cc1", "inhibition": "24.3% (inactive)"}, {"smiles": "C[C@H]1CN([C@@H](C)CO)C(=O)c2cc(NS(=O)(=O)c3ccccc3)ccc2O[C@@H]1CN(C)C(=O)NC1CCCCC1", "inhibition": "13.9% (inactive)"}, {"smiles": "C[C@H]1CN([C@@H](C)CO)C(=O)c2cc(NC(=O)Nc3ccc4c(c3)OCO4)ccc2O[C@H]1CN(C)S(=O)(=O)c1ccc(F)cc1", "inhibition": "18.9% (inactive)"}, {"smiles": "Cc1ccc(S(=O)(=O)N(C)C[C@H]2Oc3ccc(NC(=O)Nc4cccc5ccccc45)cc3CC(=O)N([C@H](C)CO)C[C@H]2C)cc1", "inhibition": "23.8% (inactive)"}, {"smiles": "O=C(c1ccccc1Br)N1CCN(c2ccc([N+](=O)[O-])c(NCc3cccnc3)c2)CC1", "inhibition": "40.2% (inactive)"}, {"smiles": "COc1ccccc1NC(=O)CSc1n[nH]c(C)n1", "inhibition": "4.79% (inactive)"}, {"smiles": "Cc1ccc(S(=O)(=O)N(C)C[C@@H]2Oc3ccc(NC(=O)Cn4cnnn4)cc3CC(=O)N([C@H](C)CO)C[C@H]2C)cc1", "inhibition": "-11.1% (inactive)"}, {"smiles": "Cc1ccc(S(=O)(=O)N(C)C[C@@H]2Oc3ccc(NS(=O)(=O)c4c(C)noc4C)cc3CC(=O)N([C@H](C)CO)C[C@H]2C)cc1", "inhibition": "-13.6% (inactive)"}, {"smiles": "C[C@H]1CN([C@@H](C)CO)C(=O)Cc2cc(NS(=O)(=O)c3cccs3)ccc2O[C@@H]1CN(C)Cc1ccc(Oc2ccccc2)cc1", "inhibition": "78.4% (inactive)"}, {"smiles": "Cn1c(OCc2cccnc2)nc2c1c(=O)n(Cc1ccc(Cl)c(Cl)c1)c(=O)n2C", "inhibition": "27.8% (inactive)"}, {"smiles": "COc1ccc2nc3c(nc2c1)C(=O)c1ccccc1C3=O", "inhibition": "29.2% (inactive)"}, {"smiles": "CC(C)NC(=O)N(C)C[C@H]1Oc2ccc(NC(=O)Cn3cnnn3)cc2CC(=O)N([C@H](C)CO)C[C@H]1C", "inhibition": "36.1% (inactive)"}, {"smiles": "C[C@@H]1CN([C@@H](C)CO)C(=O)Cc2cc(NC(=O)Cc3ccccc3)ccc2O[C@@H]1CN(C)Cc1ccc(Oc2ccccc2)cc1", "inhibition": "127% (active)"}, {"smiles": "CC(C)NC(=O)Nc1cccc2c1O[C@H](CN(C)S(=O)(=O)c1cccs1)[C@@H](C)CN([C@H](C)CO)C2=O", "inhibition": "-9.32% (inactive)"}, {"smiles": "CN1C(=O)C(Cc2ccccc2)(Cc2ccccc2)c2ccccc21", "inhibition": "96.7% (active)"}, {"smiles": "C[C@@H]1CN([C@H](C)CO)C(=O)c2cccc(NC(=O)c3nc4ccccc4s3)c2O[C@@H]1CN(C)C", "inhibition": "6.43% (inactive)"}, {"smiles": "C[C@H]1CN([C@@H](C)CO)C(=O)Cc2cc(NC(=O)Nc3ccc(F)cc3)ccc2O[C@H]1CN(C)S(=O)(=O)c1ccc(F)cc1", "inhibition": "126% (active)"}, {"smiles": "O=C1C(=O)N(CCn2c3ccccc3c3nc4ccccc4nc32)c2ccccc21", "inhibition": "119% (active)"}, {"smiles": "Cc1noc(C)c1NC(=O)Nc1ccc2c(c1)C(=O)N([C@@H](C)CO)C[C@H](C)[C@H](CN(C)S(=O)(=O)c1ccc(Cl)cc1)O2", "inhibition": "-6.69% (inactive)"}, {"smiles": "C[C@@H]1CN([C@@H](C)CO)C(=O)c2cccc(NC(=O)c3ccncc3)c2O[C@H]1CN(C)S(=O)(=O)c1ccc(F)cc1", "inhibition": "19.5% (inactive)"}, {"smiles": "COc1ccc(NC(=O)Nc2ccc3c(c2)CC(=O)N([C@@H](C)CO)C[C@@H](C)[C@@H](CN(C)Cc2ccc(C(F)(F)F)cc2)O3)cc1", "inhibition": "101% (active)"}, {"smiles": "COc1ccc2nc(SCC(=O)Nc3ccc(I)cc3)[nH]c2c1", "inhibition": "6.89% (inactive)"}, {"smiles": "C[C@H](CO)N1C[C@H](C)[C@@H](CN(C)Cc2ccc(C(=O)Nc3ccccc3N)cc2)Oc2c(NC(=O)C3CC3)cccc2C1=O", "inhibition": "106% (active)"}, {"smiles": "Cc1ccc(S(=O)(=O)N(C)C[C@H]2Oc3ccc(NC(=O)CCCCCC(=O)Nc4ccccc4N)cc3C(=O)N([C@H](C)CO)C[C@H]2C)cc1", "inhibition": "19.8% (inactive)"}, {"smiles": "C[C@@H]1CN([C@H](C)CO)C(=O)c2cc(NC(=O)Nc3ccccc3)ccc2O[C@H]1CN(C)Cc1ccc(Cl)c(Cl)c1", "inhibition": "-8.23% (inactive)"}, {"smiles": "C[C@H]1CN([C@@H](C)CO)C(=O)Cc2cc(NS(=O)(=O)c3ccc(Cl)cc3)ccc2O[C@@H]1CN(C)S(=O)(=O)c1ccccc1", "inhibition": "48.5% (inactive)"}, {"smiles": "COc1cc2c(cc1NC(=O)CN(C)S(=O)(=O)c1ccc(Br)cc1)oc1ccccc12", "inhibition": "-7.24% (inactive)"}, {"smiles": "Cc1nnc(SCC(=O)N2CCc3ccccc32)n1-c1ccccc1", "inhibition": "10% (inactive)"}, {"smiles": "C[C@@H]1CN([C@@H](C)CO)C(=O)c2cc(NS(=O)(=O)c3ccccc3)ccc2O[C@H]1CN(C)CC1CC1", "inhibition": "-13.4% (inactive)"}, {"smiles": "Cc1ccc(S(=O)(=O)N(C)C[C@H]2Oc3ccc(NC(=O)C4CC4)cc3C(=O)N([C@H](C)CO)C[C@H]2C)cc1", "inhibition": "32.5% (inactive)"}, {"smiles": "COC(=O)COc1cccc(NC(=O)c2cc(OC)c(OC)c(OC)c2)c1", "inhibition": "124% (active)"}, {"smiles": "COc1ccccc1NC(=O)CSc1nc2cc3ccccc3cc2[nH]1", "inhibition": "108% (active)"}]}]}
